Assays:
Test in all cases: log2 ratio of Biotin-Ahx-Ub-VS probe labelling (fragment/DMSO); higher = less target engagement (more negative = stronger competition), active = hit call of the paper (q ≤ 0.05, log2 ratio ≤ -1)
Settings in all cases: compound concentration: 200 uM; treatment time: 3 h
[1] = target: USP9X (UniProt Q93008)
Method in brief: (§1)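 Labelled DUBs from HEK293T lysate were NeutrAvidin-enriched, digested with LysC and trypsin, and run by diaPASEF LC-MS/MS. Before that, each 495 µg sample in Tris/CHAPS/IGEPAL buffer with protease inhibitors was treated in triplicate with fragment at 200 µM or vehicle for 3 h, then with Biotin-Ahx-Ub-VS at 0.5 µM final for 1 h. Values are average log2 ratios of fragment over vehicle by unpaired t-test, based on global-median-normalised Spectronaut label-free quantities from proteins with ≥2 unique peptides.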

[2] = target: UniProt O00487
Method in brief: as §1

[3] = target: UniProt O00507
Method in brief: as §1

[4] = target: UniProt P51784
Method in brief: as §1

[5] = target: T1, UniProt Q5T2D3
T1 sequence (whole entry): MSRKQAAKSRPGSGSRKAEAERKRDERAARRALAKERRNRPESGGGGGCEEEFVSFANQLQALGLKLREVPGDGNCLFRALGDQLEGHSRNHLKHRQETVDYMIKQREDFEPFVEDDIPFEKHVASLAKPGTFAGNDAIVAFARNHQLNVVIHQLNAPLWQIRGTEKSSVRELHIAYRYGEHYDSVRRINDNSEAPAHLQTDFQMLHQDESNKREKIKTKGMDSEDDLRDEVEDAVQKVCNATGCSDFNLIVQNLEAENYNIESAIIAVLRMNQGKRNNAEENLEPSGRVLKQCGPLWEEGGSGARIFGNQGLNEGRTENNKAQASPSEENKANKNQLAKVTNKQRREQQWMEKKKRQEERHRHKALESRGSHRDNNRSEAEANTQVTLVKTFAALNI
Method in brief: as §1

[6] = target: T2, UniProt Q8TE49
T2 sequence (whole entry): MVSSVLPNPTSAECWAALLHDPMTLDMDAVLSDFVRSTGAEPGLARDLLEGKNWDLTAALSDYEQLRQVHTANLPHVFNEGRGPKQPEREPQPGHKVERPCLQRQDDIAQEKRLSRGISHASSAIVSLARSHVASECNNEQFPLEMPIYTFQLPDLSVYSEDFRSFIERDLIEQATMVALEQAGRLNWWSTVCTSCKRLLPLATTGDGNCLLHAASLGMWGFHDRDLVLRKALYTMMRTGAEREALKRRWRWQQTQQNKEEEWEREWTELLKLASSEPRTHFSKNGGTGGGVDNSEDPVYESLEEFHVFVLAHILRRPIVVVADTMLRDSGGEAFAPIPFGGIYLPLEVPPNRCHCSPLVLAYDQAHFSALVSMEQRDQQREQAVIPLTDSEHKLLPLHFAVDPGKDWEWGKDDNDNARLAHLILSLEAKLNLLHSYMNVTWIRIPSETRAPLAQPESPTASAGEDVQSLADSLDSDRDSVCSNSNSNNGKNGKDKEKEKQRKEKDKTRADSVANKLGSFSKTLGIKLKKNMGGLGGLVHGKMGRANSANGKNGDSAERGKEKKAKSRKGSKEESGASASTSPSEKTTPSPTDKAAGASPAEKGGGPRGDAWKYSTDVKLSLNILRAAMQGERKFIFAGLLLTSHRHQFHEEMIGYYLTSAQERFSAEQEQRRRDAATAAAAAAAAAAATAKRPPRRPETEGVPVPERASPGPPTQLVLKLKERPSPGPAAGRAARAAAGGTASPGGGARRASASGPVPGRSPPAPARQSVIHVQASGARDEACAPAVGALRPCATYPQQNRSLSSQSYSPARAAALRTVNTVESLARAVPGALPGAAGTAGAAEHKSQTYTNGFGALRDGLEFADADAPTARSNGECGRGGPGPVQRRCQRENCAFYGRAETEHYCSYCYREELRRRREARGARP
Method in brief: as §1

[7] = target: T3, UniProt Q9P2H5
T3 sequence (whole entry): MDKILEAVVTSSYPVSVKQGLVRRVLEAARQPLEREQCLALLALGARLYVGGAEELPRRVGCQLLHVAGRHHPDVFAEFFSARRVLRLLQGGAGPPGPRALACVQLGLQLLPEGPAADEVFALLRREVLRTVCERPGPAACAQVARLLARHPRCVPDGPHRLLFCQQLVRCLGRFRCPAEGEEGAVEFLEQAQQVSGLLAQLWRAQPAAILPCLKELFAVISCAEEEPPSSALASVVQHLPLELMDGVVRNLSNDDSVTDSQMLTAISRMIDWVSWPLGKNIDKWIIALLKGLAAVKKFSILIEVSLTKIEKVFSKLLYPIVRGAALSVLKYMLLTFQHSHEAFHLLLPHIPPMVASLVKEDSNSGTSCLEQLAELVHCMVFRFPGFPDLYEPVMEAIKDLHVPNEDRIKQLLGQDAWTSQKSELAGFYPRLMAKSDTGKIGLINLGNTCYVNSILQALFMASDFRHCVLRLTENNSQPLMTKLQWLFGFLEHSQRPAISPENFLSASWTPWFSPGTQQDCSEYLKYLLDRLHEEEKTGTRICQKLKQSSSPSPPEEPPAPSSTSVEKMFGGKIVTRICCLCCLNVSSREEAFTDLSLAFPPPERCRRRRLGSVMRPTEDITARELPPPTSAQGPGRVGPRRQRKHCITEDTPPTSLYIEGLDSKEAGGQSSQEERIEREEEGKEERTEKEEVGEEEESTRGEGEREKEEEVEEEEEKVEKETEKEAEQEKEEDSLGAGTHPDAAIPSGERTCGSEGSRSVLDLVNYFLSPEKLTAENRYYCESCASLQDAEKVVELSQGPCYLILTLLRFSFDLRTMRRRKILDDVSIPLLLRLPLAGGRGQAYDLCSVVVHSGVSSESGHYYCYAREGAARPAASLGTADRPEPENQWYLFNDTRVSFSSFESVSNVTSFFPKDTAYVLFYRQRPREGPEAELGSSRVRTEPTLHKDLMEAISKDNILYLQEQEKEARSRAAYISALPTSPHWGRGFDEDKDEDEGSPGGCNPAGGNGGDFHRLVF
Method in brief: as §1

[8] = target: T4, UniProt Q9UGI0
T4 sequence (whole entry): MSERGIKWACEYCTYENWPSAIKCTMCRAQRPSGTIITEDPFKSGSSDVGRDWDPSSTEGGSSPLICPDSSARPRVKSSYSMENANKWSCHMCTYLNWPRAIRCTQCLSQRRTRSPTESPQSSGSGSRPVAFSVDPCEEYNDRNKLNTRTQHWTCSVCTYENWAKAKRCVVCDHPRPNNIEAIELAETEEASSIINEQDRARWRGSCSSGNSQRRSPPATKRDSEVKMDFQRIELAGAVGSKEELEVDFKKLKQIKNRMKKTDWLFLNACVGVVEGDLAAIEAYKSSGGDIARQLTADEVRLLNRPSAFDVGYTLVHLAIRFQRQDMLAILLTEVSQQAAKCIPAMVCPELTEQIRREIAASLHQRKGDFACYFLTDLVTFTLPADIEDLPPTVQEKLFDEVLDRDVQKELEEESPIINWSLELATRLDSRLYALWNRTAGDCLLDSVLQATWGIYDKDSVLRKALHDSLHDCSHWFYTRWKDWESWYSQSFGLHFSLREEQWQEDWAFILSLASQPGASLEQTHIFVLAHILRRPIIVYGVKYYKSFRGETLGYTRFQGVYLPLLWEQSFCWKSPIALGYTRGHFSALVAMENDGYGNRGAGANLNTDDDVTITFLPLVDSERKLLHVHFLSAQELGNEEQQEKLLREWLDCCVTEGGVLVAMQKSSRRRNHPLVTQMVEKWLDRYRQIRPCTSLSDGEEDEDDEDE
Method in brief: as §1

[9] = target: T5, YOD1 (UniProt Q5VVQ6)
T5 sequence (whole entry): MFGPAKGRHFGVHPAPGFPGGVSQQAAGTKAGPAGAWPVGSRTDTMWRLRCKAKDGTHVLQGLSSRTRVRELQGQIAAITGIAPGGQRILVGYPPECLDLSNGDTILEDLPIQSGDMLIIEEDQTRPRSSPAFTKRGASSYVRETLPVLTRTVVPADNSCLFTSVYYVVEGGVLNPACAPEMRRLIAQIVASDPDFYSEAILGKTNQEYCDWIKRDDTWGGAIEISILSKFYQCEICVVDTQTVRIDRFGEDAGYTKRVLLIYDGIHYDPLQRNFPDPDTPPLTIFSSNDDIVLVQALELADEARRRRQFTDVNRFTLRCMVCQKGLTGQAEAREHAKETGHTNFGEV
Method in brief: as §1

Measured: log2 ratio of Biotin-Ahx-Ub-VS probe labelling

Sequence of USP9X (Q93008 whole entry, the tested form may be a part): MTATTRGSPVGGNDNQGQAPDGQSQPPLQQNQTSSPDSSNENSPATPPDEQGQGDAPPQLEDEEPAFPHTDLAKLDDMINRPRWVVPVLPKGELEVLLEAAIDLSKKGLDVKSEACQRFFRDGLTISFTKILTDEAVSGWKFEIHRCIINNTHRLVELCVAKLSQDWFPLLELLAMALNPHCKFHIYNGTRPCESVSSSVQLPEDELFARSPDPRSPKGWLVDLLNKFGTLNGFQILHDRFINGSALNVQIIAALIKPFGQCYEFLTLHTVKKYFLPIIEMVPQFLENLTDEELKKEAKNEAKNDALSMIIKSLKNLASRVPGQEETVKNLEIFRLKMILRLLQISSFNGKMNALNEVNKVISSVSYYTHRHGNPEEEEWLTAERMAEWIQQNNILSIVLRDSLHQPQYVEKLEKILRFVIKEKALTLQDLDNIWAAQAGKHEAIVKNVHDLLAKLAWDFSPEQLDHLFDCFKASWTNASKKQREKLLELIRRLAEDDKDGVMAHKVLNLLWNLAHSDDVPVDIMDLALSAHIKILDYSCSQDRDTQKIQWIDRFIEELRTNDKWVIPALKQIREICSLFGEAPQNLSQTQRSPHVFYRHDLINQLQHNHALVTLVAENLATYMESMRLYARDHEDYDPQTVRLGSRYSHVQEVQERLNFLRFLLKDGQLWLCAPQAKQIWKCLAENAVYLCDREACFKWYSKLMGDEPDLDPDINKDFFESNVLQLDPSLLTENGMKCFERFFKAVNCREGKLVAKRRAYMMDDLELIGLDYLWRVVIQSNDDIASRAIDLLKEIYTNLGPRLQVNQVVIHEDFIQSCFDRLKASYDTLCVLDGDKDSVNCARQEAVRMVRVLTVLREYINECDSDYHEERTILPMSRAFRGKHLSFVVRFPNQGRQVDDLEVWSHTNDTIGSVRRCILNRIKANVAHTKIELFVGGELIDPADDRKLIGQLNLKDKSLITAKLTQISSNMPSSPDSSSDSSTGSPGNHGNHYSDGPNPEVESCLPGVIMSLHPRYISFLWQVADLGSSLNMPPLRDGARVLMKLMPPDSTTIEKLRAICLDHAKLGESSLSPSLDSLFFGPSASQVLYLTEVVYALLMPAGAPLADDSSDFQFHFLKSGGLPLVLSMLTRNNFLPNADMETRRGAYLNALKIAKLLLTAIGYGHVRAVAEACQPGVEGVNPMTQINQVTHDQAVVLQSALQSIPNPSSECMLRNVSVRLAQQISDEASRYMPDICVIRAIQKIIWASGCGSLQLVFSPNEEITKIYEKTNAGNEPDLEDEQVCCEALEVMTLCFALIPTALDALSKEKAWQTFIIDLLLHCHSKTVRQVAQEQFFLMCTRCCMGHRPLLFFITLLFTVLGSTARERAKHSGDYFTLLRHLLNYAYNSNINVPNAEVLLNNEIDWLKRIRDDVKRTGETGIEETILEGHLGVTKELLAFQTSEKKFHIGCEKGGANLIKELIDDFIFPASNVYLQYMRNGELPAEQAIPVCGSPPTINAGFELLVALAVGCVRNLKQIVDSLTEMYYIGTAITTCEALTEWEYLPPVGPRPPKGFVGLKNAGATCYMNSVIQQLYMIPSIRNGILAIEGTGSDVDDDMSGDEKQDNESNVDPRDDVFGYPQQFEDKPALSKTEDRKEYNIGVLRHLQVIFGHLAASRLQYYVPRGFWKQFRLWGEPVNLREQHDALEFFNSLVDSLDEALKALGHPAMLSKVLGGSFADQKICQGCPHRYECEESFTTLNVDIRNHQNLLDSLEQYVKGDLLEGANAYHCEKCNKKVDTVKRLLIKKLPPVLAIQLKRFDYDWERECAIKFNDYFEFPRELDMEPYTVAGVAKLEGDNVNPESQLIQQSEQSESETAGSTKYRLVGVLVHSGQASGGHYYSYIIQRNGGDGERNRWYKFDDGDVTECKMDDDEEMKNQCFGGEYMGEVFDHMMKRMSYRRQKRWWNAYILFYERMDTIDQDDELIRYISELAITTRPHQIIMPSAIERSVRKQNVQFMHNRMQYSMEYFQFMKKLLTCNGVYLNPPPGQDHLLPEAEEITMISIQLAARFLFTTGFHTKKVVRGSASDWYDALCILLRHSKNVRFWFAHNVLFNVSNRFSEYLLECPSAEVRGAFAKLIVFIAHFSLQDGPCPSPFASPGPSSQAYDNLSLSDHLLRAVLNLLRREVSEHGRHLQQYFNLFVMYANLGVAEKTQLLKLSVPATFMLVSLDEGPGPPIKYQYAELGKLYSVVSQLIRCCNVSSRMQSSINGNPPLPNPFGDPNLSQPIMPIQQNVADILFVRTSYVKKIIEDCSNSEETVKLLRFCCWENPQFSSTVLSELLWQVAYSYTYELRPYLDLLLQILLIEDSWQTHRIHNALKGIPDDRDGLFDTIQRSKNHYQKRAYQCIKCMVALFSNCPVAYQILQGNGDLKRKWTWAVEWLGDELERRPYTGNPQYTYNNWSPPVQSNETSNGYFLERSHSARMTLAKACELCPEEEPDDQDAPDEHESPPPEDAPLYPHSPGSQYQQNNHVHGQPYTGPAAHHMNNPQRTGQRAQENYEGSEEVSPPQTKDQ
Sequence of UniProt O00487 (O00487 whole entry): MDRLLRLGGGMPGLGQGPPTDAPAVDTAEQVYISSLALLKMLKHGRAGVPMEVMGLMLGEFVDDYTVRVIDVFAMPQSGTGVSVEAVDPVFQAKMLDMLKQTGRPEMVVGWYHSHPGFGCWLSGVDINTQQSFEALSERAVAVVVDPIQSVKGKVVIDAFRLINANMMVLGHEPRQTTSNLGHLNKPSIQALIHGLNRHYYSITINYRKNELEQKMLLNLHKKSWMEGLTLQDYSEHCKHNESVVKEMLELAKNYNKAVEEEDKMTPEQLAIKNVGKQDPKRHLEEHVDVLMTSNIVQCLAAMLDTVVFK
Sequence of UniProt P51784 (P51784 whole entry): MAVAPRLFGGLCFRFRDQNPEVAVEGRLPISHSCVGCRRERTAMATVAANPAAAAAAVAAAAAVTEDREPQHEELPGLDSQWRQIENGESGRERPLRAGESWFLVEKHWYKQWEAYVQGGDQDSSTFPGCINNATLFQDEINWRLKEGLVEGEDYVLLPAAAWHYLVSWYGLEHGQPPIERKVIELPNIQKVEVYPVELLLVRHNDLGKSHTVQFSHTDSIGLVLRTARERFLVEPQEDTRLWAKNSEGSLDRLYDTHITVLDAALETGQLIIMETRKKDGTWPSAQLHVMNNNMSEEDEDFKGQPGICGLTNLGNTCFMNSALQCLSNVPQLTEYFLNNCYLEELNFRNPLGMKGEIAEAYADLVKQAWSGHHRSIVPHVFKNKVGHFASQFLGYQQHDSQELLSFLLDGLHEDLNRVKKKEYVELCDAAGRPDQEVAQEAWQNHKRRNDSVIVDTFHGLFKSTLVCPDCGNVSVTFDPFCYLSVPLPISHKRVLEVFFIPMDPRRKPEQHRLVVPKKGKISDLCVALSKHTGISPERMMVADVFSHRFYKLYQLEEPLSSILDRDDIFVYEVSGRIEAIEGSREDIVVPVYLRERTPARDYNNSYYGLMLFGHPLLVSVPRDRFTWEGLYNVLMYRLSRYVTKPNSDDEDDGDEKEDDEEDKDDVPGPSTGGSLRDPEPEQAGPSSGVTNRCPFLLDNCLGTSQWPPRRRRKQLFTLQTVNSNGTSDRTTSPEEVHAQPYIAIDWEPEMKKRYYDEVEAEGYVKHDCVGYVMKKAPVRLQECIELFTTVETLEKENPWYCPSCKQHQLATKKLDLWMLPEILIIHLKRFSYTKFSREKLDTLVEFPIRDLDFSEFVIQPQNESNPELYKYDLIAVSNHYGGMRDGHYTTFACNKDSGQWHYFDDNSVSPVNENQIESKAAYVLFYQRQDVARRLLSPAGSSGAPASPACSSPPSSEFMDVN

Cc1nc(CN2CCN(C(=O)CCl)CC2)cs1
inactive: [1] -0.168 | [2] -0.171 | [3] -0.246 | [4] -0.106 | [5] -0.213 | [6] -0.382 | [7] -0.401 | [8] -0.214 | [9] -0.111
